High-throughput results from PubChem.
IL1B secr inh – inhibitors of inflammasome signaling (IL-1 beta secretion) | THP-1 LPS/ATP IL-1B secretion, AlphaLISA, 16 h; stronger effect = lower value | activity change, % at 57.5 µM | 360,000 tested, 4.7% active | AID 743279; in the data active = activity change below about -50%; inconclusive = mostly about -30% to -49%
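THP-1 cells pretreated 1 hr with compounds (up to 57.5 uM final), then stimulated with LPS (250 ng/mL final) plus ATP (1.25 mM final); secreted IL-1B measured by AlphaLISA after 16 hr, decreased signal indicating inhibition.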
DT40 TDP1 CPT – DT40-hTDP1 cell growth loss with CPT; chicken DT40 Tdp1-/-;hTDP1 cells + 20 nM CPT, ATP luminescence, 48 h; Potency, µM (top dose mostly 46.2 µM), actives largely listed as inhibitors; 420,000 tested, 12% active; AID 686979; also: nearly all actives have a fitted effect of over 55% in size
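Chicken DT40 Tdp1-/- cells stably complemented with human TDP1 were seeded at 400 cells/well in medium containing 20 nM camptothecin, exposed to pin-transferred compounds, and grown at 37 °C for at least 48 hr. Viability was read as ATP luminescence.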
Six1-Eya2 blk – inhibitors of human Six1/Eya2 interaction | activity change, % (test concentration not listed) | 360,000 tested, 0.56% active | AID 651725 | AlphaScreen GST-Six1/His-Eya2 binding, biochemical; stronger effect = lower value | Q15475+O00167; in the data active = activity change below about -65%; inconclusive = mostly about -30% to -63%
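Homogeneous AlphaScreen proximity assay pairing GST-Six1 with His-tagged Eya2 (added as 5X mix: 250 nM and 500 nM) in 50 mM Tris pH 8.0, 300 mM NaCl, 1 mM TCEP. Glutathione donor and nickel acceptor beads; 1 h, 37 °C, dark.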
TDP1 inh – blocks human tyrosyl-DNA phosphodiesterase 1; Potency, µM (highest dose often 130 µM), usual class: inhibitors; 350,000 tested, 0.28% active; recombinant TDP1, AlphaScreen DNA substrate cleavage; Q9NUW8; also: nearly all actives have a fitted effect of over 40% in size
Target sequence (Q9NUW8 whole entry, looked up): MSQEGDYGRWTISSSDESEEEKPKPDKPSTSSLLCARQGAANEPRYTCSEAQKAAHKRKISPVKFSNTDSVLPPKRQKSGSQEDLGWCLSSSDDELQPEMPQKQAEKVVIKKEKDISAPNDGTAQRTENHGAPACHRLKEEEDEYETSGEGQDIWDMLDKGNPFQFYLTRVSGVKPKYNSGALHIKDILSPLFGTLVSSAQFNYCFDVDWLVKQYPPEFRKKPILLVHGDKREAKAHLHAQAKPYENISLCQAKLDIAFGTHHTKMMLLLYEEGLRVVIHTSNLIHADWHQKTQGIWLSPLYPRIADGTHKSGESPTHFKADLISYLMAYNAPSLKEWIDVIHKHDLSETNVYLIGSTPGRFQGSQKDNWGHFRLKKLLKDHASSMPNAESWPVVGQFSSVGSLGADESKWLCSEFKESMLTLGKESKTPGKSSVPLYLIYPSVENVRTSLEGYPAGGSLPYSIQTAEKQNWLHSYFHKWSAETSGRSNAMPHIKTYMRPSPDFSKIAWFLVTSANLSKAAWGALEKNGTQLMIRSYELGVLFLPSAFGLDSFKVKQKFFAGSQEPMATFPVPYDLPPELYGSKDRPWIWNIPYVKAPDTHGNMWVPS
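Tdp1 1 nM final; 15 min RT w/ cpd; substrate 15 nM, 5 min; beads 10 ug/ml, 10 min; AlphaScreen read. Neg ctrl: no enzyme.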
TDP1 cell noCPT – qHTS for Inhibitors of human tyrosyl-DNA phosphodiesterase 1 (TDP1): qHTS in cells in absence of CPT; AID 686978, 2013; DT40 Tdp1-/- hTDP1 cells, no CPT, ATP luminescence, 48 h; 420,000 tested, 15% active; Potency, µM (series often up to 46.2 µM), hits mostly inhibitors; also: nearly all actives have a fitted effect of over 55% in size
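Stably hTDP1-transfected Tdp1-null chicken DT40 cells were treated with library compounds minus camptothecin and grown for at least 48 hr at 37 °C, after which cellular ATP was quantified by luminescence.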
CtBP-E1A inh – CtBP/E1A binding inhibition | activity change, % (test concentration not listed) | AlphaScreen GST-E1A/His-CtBP binding, 1536-well; stronger effect = lower value | 340,000 tested, 0.49% active; in the data active = activity change below about -65%; inconclusive = mostly about -30% to -63%
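Steps: dispense buffer (Tris pH 8.0, NaCl 300 mM, TCEP 1 mM, BSA, Tween 20); add 5X protein mix (GST-E1A, His-CtBP, 125 nM each); pin 23 nL compound; 2 h at 37 °C, dark; add 5X beads (50 ug/mL); 1 h; read.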
Of the large screens only hits and unclear results are named; the others gave an inactive call. Compounds with a hit are over-represented: about 18% of the library has one in this group of screens. Unless noted, calls follow the shape of the dose curve; as a rule, active = well fitted curve in the direction sought with a large enough effect; inconclusive = small, poorly fitted or top-dose-only effect, or another doubt; inactive = no such curve, though single readings can be large; an effect the other way counts as inactive or inconclusive.

COC(=O)c1cc(=O)n(Cc2ccc3c(c2)OCO3)c(=Nc2ccc(F)cc2)s1	DT40 TDP1 CPT inconclusive, TDP1 cell noCPT inconclusive
COc1ccc(-c2[nH]ncc2-c2nc(C)cs2)c(O)c1	CtBP-E1A inh inconclusive
O=C(CN1CCN(c2ccccc2)CC1)N1CCN(c2ccccc2)CC1	DT40 TDP1 CPT inconclusive, TDP1 cell noCPT inconclusive
Cc1cccc(-n2c(SCc3cc(=O)n4ccsc4n3)nc3ccccc3c2=O)c1	DT40 TDP1 CPT inconclusive, TDP1 cell noCPT 15µM
COc1ccc(CNC(=O)CN(c2ccc(C(C)=O)cc2)S(=O)(=O)c2ccc(C)cc2)cc1OC	none
Nc1nc2c(ncn2[C@@H]2O[C@H](CO)[C@@H](O)[C@H]2O)c(=O)[nH]1	none (no result: IL1B secr inh, Six1-Eya2 blk, CtBP-E1A inh)
O=C(CSc1nnc(C2CC2)n1-c1ccccc1)Nc1ccc(N2CCOCC2)cc1	none
COc1cc(Cl)c(NC(=O)CCc2nc3cccnc3n2-c2ccccc2)c(OC)c1	DT40 TDP1 CPT inconclusive, TDP1 cell noCPT inconclusive (no result: IL1B secr inh, Six1-Eya2 blk, CtBP-E1A inh)
CC(C)NC(=O)Cn1c(SCC(=O)N2CCc3ccccc3C2)nc2ccccc21	none
CC(C)n1cnc2cc(NCc3ccco3)ccc21	DT40 TDP1 CPT inconclusive
COc1ccc(C(=O)NCCSc2ccccc2)cc1	none
COc1cc(NC(=O)C2CC(c3ccccc3Cl)=NO2)cc(OC)c1OC (configuration not stated)	DT40 TDP1 CPT 16µM, TDP1 cell noCPT 23µM
COc1cc(C2CC(=O)Nc3cc(C)c(C)cc32)cc(OC)c1OC (configuration not stated)	DT40 TDP1 CPT 16µM, TDP1 cell noCPT 12µM
CC(C)(C)N(Cc1ccccc1)C(=O)CN1C(=O)c2ccccc2S1(=O)=O	DT40 TDP1 CPT inconclusive, TDP1 cell noCPT 21µM
COc1ccc(N2C(=O)/C(=C/c3ccc([N+](=O)[O-])cc3)C=C2c2ccccc2)cc1	IL1B secr inh inconclusive, DT40 TDP1 CPT 3.66µM, TDP1 cell noCPT 2.91µM
COCCOC(=O)c1[nH]c2c(c1C)C(=O)CC(c1ccco1)C2 (configuration not stated)	DT40 TDP1 CPT 1µM, TDP1 cell noCPT 0.73µM (no result: TDP1 inh)
CCCNC(=O)c1cc(C2CCCN(C(=O)c3ccc4ccccc4c3)C2)on1 (configuration not stated)	DT40 TDP1 CPT 18µM, TDP1 cell noCPT 23µM (no result: TDP1 inh)
COC(=O)Oc1ccc(/C=N/NC(=O)CSCc2ccccc2Br)cc1OC	DT40 TDP1 CPT 23µM, Six1-Eya2 blk inconclusive, TDP1 cell noCPT 15µM
CN1/C(=C\C(=O)CSc2nnc(N)s2)C(C)(C)c2ccccc21	DT40 TDP1 CPT inconclusive, TDP1 cell noCPT 21µM
CCOc1ccccc1C1C(C(=O)OC)=C(N)OC2=C1C(=O)CCC2 (configuration not stated)	none
COc1ccc(NC(=O)Cn2ncc3c2-c2ccccc2OC3)cc1Cl	DT40 TDP1 CPT inconclusive, TDP1 cell noCPT 15µM (no result: IL1B secr inh, Six1-Eya2 blk, CtBP-E1A inh)
CCOC(=O)c1[nH]c2c(c1C)C(=O)CC(c1ccco1)C2 (configuration not stated)	DT40 TDP1 CPT 0.58µM, TDP1 inh inconclusive, TDP1 cell noCPT 0.041µM
Cc1cccc(-n2c(Cc3ccccc3)nnc2SCC(=O)N2CCOCC2)c1	none
O=C(NCCn1ccc2ccccc21)c1ccc(S(=O)(=O)N2CCCCC2)cc1	DT40 TDP1 CPT inconclusive, TDP1 cell noCPT 23µM
COc1cccc(C(=O)NC2CCCc3c2cnn3-c2ccc(C)c(C)c2)c1OC (configuration not stated)	DT40 TDP1 CPT inconclusive, TDP1 cell noCPT inconclusive
O=C(CCS(=O)(=O)c1ccccc1)Nc1nc2cc3c(cc2s1)OCO3	IL1B secr inh -51.7, DT40 TDP1 CPT inconclusive, TDP1 cell noCPT inconclusive
Cc1cc(Nc2ccc(Cl)cc2)nc(-c2ccccc2O)n1	DT40 TDP1 CPT inconclusive, TDP1 cell noCPT 26µM (no result: TDP1 inh, CtBP-E1A inh)
Cc1ccc(-c2cn3cccnc3n2)cc1NC(=O)C(C)(C)Oc1ccc(Cl)cc1	DT40 TDP1 CPT inconclusive, TDP1 cell noCPT 18µM (no result: IL1B secr inh, Six1-Eya2 blk, CtBP-E1A inh)
Cc1c(C2(c3cc(C(C)C)c(O)c(Br)c3C)OS(=O)(=O)c3ccccc32)cc(C(C)C)c(O)c1Br	none (no result: IL1B secr inh, Six1-Eya2 blk, TDP1 inh, CtBP-E1A inh)
